NOD2-RIPK2 inh – NOD2-RIPK2 protein interaction inhibition | O43353 | CHO BLA complementation NOD2-RIPK2, CCF4 ratio | inhibition, % at 4.98 µM | 360,000 tested, 0.38% active; in the data active = inhibition above about 21%;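 also: 0% = vehicle only and 100% = reference blocker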
TLR4-MyD88 BLA – blocks binding of human TLR4 to MyD88; O00206+Q99836; HeLa CL3-4 TLR4/MyD88 BLA complementation, FRET ratio; inhibition, % at 8.4 µM; 200,000 tested, 0.18% active; AID 861; in the data active = inhibition above about 25%;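 also: 0% = vehicle and 100% = reference inhibitor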
rCAG binder-1 – binds r(CAG) RNA repeats | inhibition, % at 3 µM | 370,000 tested, 1.3% active | r(CAG) RNA repeat, TO-PRO-1 dye displacement fluorescence;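 active = inhibition above the plate cutoff, the mean of all test compounds on that plate plus 3 SD, cut at about 35% in these data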;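 also: 0% = DMSO alone and 100% = 100 µM mitoxantrone as full dye displacement; higher means more dye released from RNA so lower well fluorescence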
PRMT1 inh – inhibitors of human PRMT1. Q99873. recombinant PRMT1, activity-based probe fluorescence polarization. inhibition, % at 2.79 µM. 370,000 tested, 1.3% active. AID 652257;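 active = inhibition above about 21% made by adding two undisclosed values, limit read from the data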
Target sequence (Q99873 whole entry, looked up): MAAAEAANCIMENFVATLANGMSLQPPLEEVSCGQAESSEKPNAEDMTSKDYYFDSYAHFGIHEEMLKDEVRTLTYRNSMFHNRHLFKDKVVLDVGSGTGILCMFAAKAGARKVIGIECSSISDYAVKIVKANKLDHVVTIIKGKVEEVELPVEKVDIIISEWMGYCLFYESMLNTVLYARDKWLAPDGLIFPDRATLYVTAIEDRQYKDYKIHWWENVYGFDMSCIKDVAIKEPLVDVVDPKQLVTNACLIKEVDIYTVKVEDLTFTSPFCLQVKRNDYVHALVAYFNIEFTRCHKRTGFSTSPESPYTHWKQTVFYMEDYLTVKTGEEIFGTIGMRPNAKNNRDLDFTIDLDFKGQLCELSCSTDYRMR
ABHD5 PLIN5 PPI – ABHD5-PLIN5 protein interaction inhibition | Q00G26+Q8WTS1 | Split G. princeps luciferase complementation, luminescence, 4 h | inhibition, % at 4 µM | 360,000 tested, 0.78% active;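 active = inhibition above the mean inhibition across every tested compound plus 3 SD, cut at about 22% in these data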;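 also: 0% = DMSO only wells and the 100% control is not disclosed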
TLR9-MyD88 block – TLR9-MyD88 interaction inhibition; Q9NR96+Q99836; CHO BLA complementation TLR9-MyD88, CCF4 FRET ratio; inhibition, % at 4.98 µM; 340,000 tested, 0.21% active;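 active = inhibition above the mean over all tested compounds plus 3 SD, cut at about 21% in these data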;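 also: 0% = DMSO only wells and 100% = clavulanate BLA inhibitor control wells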
rCAG binder conf – r(CAG) RNA repeat binding, confirmation. AID 652065. 4,300 tested, 70% active. inhibition, % at 3 µM. TO-PRO-1 dye displacement fluorescence. shares compounds with rCAG binder-1;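 active = inhibition above a per-plate cutoff, the mean inhibition of sample wells plus 3 SD, cut at about 35% in these data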;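 also: loss of TO-PRO-1 fluorescence as compound displaces dye from 1x1 AA loop RNA; 0% = DMSO only wells and 100% = 100 µM mitoxantrone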
dCAG dye counter – disrupts DNA CAG TO-PRO-1 complex, flagging rCAG hits; shares compounds with rCAG binder-1; d(CAG) DNA oligo TO-PRO-1 dye displacement, fluorescence; inhibition, % at 3 µM; 4,300 tested, 94% active;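 active = inhibition above its plate's cutoff, the mean test-well inhibition plus 3 SD, cut at about 4.8% in these data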;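 also: 0% = DNA dye mix with DMSO and 100% = 100 µM mitoxantrone; hits displace the dye from DNA and so lower well fluorescence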
DNA CAG DR – DNA CAG dye complex inhibition, dose response counter-screen. 250 tested, 20% active. shares compounds with rCAG binder-1. DNA CAG/GTC duplex TO-PRO-1 dye displacement fluorescence. IC50, µM; in the data active = IC50 below about 10 µM
dCAG DNA bind – counter-screen for rCAG binders: DNA CAG TO-PRO-1 complex inhibitors, late stage; 30 tested, 80% active; shares compounds with rCAG binder-1; AID 720649; d(CAG) DNA duplex TO-PRO-1 dye displacement, fluorescence; IC50, µM
rCAG binder-2 – binds r(CAG) RNA repeats in late stage dose response; AID 720651; IC50, µM; shares compounds with rCAG binder-1; 30 tested, 100% active; r(CAG) RNA TO-PRO-1 dye displacement, fluorescence
Active calls of the source: *. A selection: hits, their analogues and other compounds. The true share with any hit is near 3.3%. Unless noted, no rule for the calls is given here.

`Cc1c(C)n(Cc2ccc(-c3ccccc3C(=O)O)cc2)c2ccc(C(=O)N[C@@H](C)c3ccc(Br)cc3)cc12` gave rCAG binder-1 77*, PRMT1 inh 1, rCAG binder conf 77* and dCAG dye counter 38*.
Screening CC1CCN(S(=O)(=O)c2cc(C(=O)N3CCN(c4ccccc4)CC3)ccc2Br)CC1 returned NOD2-RIPK2 inh -5, rCAG binder-1 11, PRMT1 inh -2, ABHD5 PLIN5 PPI -5 and TLR9-MyD88 block 8.
CC(NC(=O)c1c(N)[nH]c(C(=O)c2ccccc2)c1-c1ccccc1Br)c1cccc2ccccc12 (stereo not given) was read as NOD2-RIPK2 inh 11, rCAG binder-1 17, PRMT1 inh 9 and ABHD5 PLIN5 PPI -13.
For Cc1cccc(C)c1NC(=O)CN(C)C(=O)C1CC(=O)N(c2cccc3ccccc23)C1 (stereo not given) the results were NOD2-RIPK2 inh -1, rCAG binder-1 -1, PRMT1 inh -5, ABHD5 PLIN5 PPI 11 and TLR9-MyD88 block -1.
`O=C(O)CCCCCn1c(O)c(C=C2N=c3ccccc3=N2)sc1=S` gave NOD2-RIPK2 inh 4, TLR4-MyD88 BLA -16, rCAG binder-1 83*, PRMT1 inh 16, ABHD5 PLIN5 PPI 2, TLR9-MyD88 block 5, rCAG binder conf 65*, dCAG dye counter 29*, DNA CAG DR inactive, dCAG DNA bind 2.4* and rCAG binder-2 0.98*.
Screening COC(=O)c1sccc1NC(=O)CSc1ccccc1NS(=O)(=O)c1ccccc1Cl returned NOD2-RIPK2 inh 6, TLR4-MyD88 BLA -7, rCAG binder-1 36*, PRMT1 inh -1, ABHD5 PLIN5 PPI 2, TLR9-MyD88 block 1, rCAG binder conf 62* and dCAG dye counter 20*.
Cc1csc(C(C)N(C)C(=O)c2ccc(OC3CCN(Cc4ccccn4)CC3)cc2)n1 (stereo not given) was read as NOD2-RIPK2 inh 2, rCAG binder-1 -4, PRMT1 inh -1, ABHD5 PLIN5 PPI -1 and TLR9-MyD88 block -7.
Cc1c(Cc2ccccc2)c(=O)oc2cc(OCC(=O)NC(Cc3ccc(Cl)cc3)C(=O)O)ccc12 (stereo not given) was read as NOD2-RIPK2 inh -6, rCAG binder-1 52*, PRMT1 inh -3, ABHD5 PLIN5 PPI -3, TLR9-MyD88 block 5, rCAG binder conf 66* and dCAG dye counter 25*.
COC(=O)[C@@]12C[C@@H](CC(=O)NCCc3ccccc3OC)C(=O)N(Cc3cccc4ccccc34)C1=CCC(C)(C)C2 was read as NOD2-RIPK2 inh -15, rCAG binder-1 8, PRMT1 inh 0 and ABHD5 PLIN5 PPI 4.
`COc1ccc(S[C@]2(C(=O)N3CCN(C(C)=O)CC3)CC(=O)N[C@@H]2c2ccc(OC)cc2)cc1` gave rCAG binder-1 4 and PRMT1 inh 8.
Screening CC(CC(=O)Nc1nncs1)c1ccccc1 (stereo not given) returned NOD2-RIPK2 inh 7, TLR4-MyD88 BLA 2, rCAG binder-1 2, PRMT1 inh 1, ABHD5 PLIN5 PPI -2 and TLR9-MyD88 block 1.
Screening Cc1c(Cc2ccccc2)c(=O)oc2c(C)c(OCC(=O)N[C@@H](Cc3ccccc3)C(=O)O)ccc12 returned NOD2-RIPK2 inh -8, rCAG binder-1 47*, PRMT1 inh 3, ABHD5 PLIN5 PPI 7, TLR9-MyD88 block 0, rCAG binder conf 70*, dCAG dye counter 29* and DNA CAG DR inactive.
`CCOC(=O)C1=C(C(=O)OCC)C2N(Cc3ccc(C#N)cc3)c3ccccc3[C@@]23C[C@@H](C(=O)OC)N(S(=O)(=O)c2ccccc2)C3=N1` (stereo not given in full) gave rCAG binder-1 16 and PRMT1 inh 6.
CCCCCCc1c(C)c2ccc(OCC(=O)N[C@@H](Cc3ccccc3)C(=O)O)cc2oc1=O was read as NOD2-RIPK2 inh 2, rCAG binder-1 46*, PRMT1 inh 0, ABHD5 PLIN5 PPI 0, TLR9-MyD88 block 2, rCAG binder conf 76*, dCAG dye counter 31* and DNA CAG DR inactive.
O=C(O)C/C(=C\c1cc2c(cc1Br)OCO2)c1nc2ccccc2s1 was read as NOD2-RIPK2 inh -16, rCAG binder-1 35*, PRMT1 inh 4, ABHD5 PLIN5 PPI 8, TLR9-MyD88 block 8, rCAG binder conf 36* and dCAG dye counter 9.5*.
Screening CCn1cc(C(=O)Nc2nnc(C)s2)c(=O)c2cc(F)c(N3CCN(C(=O)c4ccco4)CC3)cc21 returned TLR4-MyD88 BLA -7.
For CC(C)(C)c1ccc(OC(=O)Nc2ccc(O)c(C(=O)O)c2)cc1 the results were NOD2-RIPK2 inh -5, rCAG binder-1 54*, PRMT1 inh 3, ABHD5 PLIN5 PPI -2, TLR9-MyD88 block 3, rCAG binder conf 37* and dCAG dye counter 11*.
For CCN(CC)S(=O)(=O)c1ccc(O)c(NC(=O)c2ccc(N3CCOCC3)c([N+](=O)[O-])c2)c1 the results were NOD2-RIPK2 inh -7, TLR4-MyD88 BLA -11, rCAG binder-1 53*, PRMT1 inh 2, ABHD5 PLIN5 PPI 7, TLR9-MyD88 block 0, rCAG binder conf 44* and dCAG dye counter 13*.
For CC(=O)c1ccc(NC(=O)CSc2ccsc2[N+](=O)[O-])cc1 the results were NOD2-RIPK2 inh -5, TLR4-MyD88 BLA -12, rCAG binder-1 35*, PRMT1 inh 7, ABHD5 PLIN5 PPI 5, TLR9-MyD88 block -1, rCAG binder conf 20 and dCAG dye counter 14*.
For O=C(O)COc1ccccc1/C=N/NC(=O)c1cccc(S(=O)(=O)Nc2cccc(Cl)c2)c1 the results were NOD2-RIPK2 inh -3, TLR4-MyD88 BLA 5, rCAG binder-1 48*, PRMT1 inh -3, ABHD5 PLIN5 PPI -6, TLR9-MyD88 block -7, rCAG binder conf 30 and dCAG dye counter 8.7*.
Screening CC1(C(=O)NS(=O)(=O)c2ccc(Cl)cc2)CCN1C(=O)c1ccccc1CCc1ccccc1 (stereo not given) returned NOD2-RIPK2 inh -11, rCAG binder-1 45*, PRMT1 inh -1, ABHD5 PLIN5 PPI 12, rCAG binder conf 58* and dCAG dye counter 20*.
COc1ccc(C(=O)Nc2cccc(/C=C(\CCC(=O)O)c3nc4ccccc4s3)c2)cc1 was read as NOD2-RIPK2 inh -10, rCAG binder-1 62*, PRMT1 inh 6, ABHD5 PLIN5 PPI 0, TLR9-MyD88 block -9, rCAG binder conf 76* and dCAG dye counter 38*.

Bioassay records from PubChem BioAssay.
